Assay results taken from article PMC4336329 (PLoS ONE, 2015).
The whole screen tested about 310,000 compounds, of which about 14,000 (4.5%) showed an effect of 50% or more. Effects have a minus sign here. Shown is part of a subset that was picked to be rich in strong results.

Target: human ether-à-go-go-related gene (hERG) potassium channel (human, UniProt Q12809)
Test: primary screen, population patch clamp on CHO cells stably expressing hERG; higher = less effect of the substance
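Note: peak tail current of the secondary pulse compared with the same well before compound.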

Sequence of human ether-à-go-go-related gene (hERG) potassium channel (Q12809 whole entry, looked up): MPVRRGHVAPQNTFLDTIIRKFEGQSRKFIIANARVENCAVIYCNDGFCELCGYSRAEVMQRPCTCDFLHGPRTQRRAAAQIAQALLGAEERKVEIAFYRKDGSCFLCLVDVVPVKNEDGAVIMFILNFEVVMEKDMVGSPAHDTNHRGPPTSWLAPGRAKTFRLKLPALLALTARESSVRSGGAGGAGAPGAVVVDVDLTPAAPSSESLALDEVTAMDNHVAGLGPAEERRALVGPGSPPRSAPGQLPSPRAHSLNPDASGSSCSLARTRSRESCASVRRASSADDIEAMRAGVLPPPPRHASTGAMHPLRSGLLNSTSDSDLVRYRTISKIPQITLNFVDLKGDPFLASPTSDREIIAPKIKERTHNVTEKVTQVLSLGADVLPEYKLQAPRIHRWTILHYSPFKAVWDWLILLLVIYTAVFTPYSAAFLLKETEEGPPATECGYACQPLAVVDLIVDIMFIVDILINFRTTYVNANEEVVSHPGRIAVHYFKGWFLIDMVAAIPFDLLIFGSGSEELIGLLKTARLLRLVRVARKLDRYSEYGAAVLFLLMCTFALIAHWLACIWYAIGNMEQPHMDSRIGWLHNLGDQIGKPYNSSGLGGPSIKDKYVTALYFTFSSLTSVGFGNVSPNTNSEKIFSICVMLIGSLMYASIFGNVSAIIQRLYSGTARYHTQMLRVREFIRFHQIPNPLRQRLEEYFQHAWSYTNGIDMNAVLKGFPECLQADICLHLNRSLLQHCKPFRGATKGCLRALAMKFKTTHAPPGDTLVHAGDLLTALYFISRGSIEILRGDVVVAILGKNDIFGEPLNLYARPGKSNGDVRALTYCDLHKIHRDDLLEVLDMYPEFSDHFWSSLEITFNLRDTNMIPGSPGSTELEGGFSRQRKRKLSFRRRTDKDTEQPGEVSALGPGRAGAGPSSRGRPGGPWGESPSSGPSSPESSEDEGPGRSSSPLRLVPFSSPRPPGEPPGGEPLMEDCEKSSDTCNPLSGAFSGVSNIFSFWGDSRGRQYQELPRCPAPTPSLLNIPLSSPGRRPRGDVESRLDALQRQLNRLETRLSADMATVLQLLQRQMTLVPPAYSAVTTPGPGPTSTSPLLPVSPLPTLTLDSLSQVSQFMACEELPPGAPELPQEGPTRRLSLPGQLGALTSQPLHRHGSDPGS

Point of comparison: `CC(C)CCN(C(=O)c1ccc(N2CCCC2=O)cc1)c1c(N)n(Cc2ccccc2)c(=O)[nH]c1=O`, “hERG current change (%, negative = inhibition) at 10uM” value 12.2%. Against it:
- COc1ccc(S(=O)(=O)Nc2cc(C(=O)NCCCN3CCOCC3)ccc2N2CCOCC2)cc1 — higher, 25%
- CC(=O)N(C)c1ccc(NC(=O)Nc2cccc3ccccc23)cc1 — lower, -2.88%
- COC(=O)Cn1c(SCc2ccccc2)nc2ccccc21 — lower, -13.8%
- Cc1cccc(Cn2cccc2/C=C2/C(=N)N3C=CSC3=NC2=O)c1 — lower, -1.72%
- O=C(NCc1nc2ccccc2[nH]1)C1=C[C@H](c2ccc(Br)cc2)C[C@H](OCc2ccc(CO)cc2)O1 — lower, 3.89%
- O=C(NCc1nc2ccccc2[nH]1)C1=C[C@H](c2ccccc2)C[C@H](OCCCCO)O1 — lower, -36.3%
- O=C(NCc1nc2ccccc2[nH]1)C1=C[C@H](c2ccccc2)C[C@H](OCc2ccc(CO)cc2)O1 — lower, -13.6%
- O=C(NCc1nc2ccccc2[nH]1)C1=C[C@H](c2coc3ccccc3c2=O)C[C@H](OCCCCO)O1 — lower, -50.7%
- O=C(NCc1nc2ccccc2[nH]1)C1=C[C@@H](c2csc3ccccc23)C[C@@H](OCCCCO)O1 — lower, -29.6%
- O=C(NCc1nc2ccccc2[nH]1)C1=C[C@@H](c2ccccc2)C[C@@H](OCc2ccc(CO)cc2)O1 — lower, -64.9%
- O=C(NCc1nc2ccccc2[nH]1)C1=C[C@@H](c2ccccc2)C[C@@H](OCCCCO)O1 — lower, -46.5%
- O=C(NCc1ccccc1)C1=C[C@H](c2csc3ccccc23)C[C@H](OCCCCO)O1 — lower, -12.5%
- O=C(Nc1ccccc1)C1=C[C@H](c2csc3ccccc23)C[C@H](OCCCCO)O1 — lower, -5.71%
- O=C(NCc1nc2ccccc2[nH]1)C1=C[C@H](c2coc3ccccc3c2=O)C[C@H](OCc2ccc(CO)cc2)O1 — lower, -21.5%
- O=C(NCc1nc2ccccc2[nH]1)C1=C[C@@H](c2ccc(Br)cc2)C[C@@H](OCCCCO)O1 — lower, -65.9%
- O=C(NCc1ccccc1)C1=C[C@@H](c2csc3ccccc23)C[C@@H](OCCCCO)O1 — lower, -69%
- Nc1nc2c(ncn2C2C[C@H](O)[C@@H](CO)O2)c(=O)[nH]1 (some centres unmarked) — higher, 14.4%
- Cc1nnc(NC(=O)c2ccc(S(=O)(=O)N3CCc4ccccc4C3)cc2)o1 — lower, 8.81%
- Cc1cc(C)n(-c2nnc(C)n2NC(=O)c2cccc(Cl)c2)n1 — lower, 11.1%
- Cc1cccc[n+]1CC(=O)c1ccc(NC(=O)c2ccccc2)cc1.[Br-] — higher, 28.6%
- COc1ccccc1NC(=O)Nc1nc(CC(=O)NCc2ccc(F)cc2)cs1 — lower, -11.4%
- Cc1ccc(S(=O)(=O)NCc2ccccc2)cc1C(=O)NC1CCCCC1 — higher, 15.9%
- COc1cc(C(=O)NCC(=O)OCCN2C(=O)c3ccccc3C2=O)cc(OC)c1OC — lower, 4.2%
- CCNc1nc(Oc2ccc(=O)[nH]n2)nc(SC)n1 — lower, 8.57%
- CC1=CC(C/C(C)=C/COc2ccc3ccc(=O)oc3c2)OC1=O (centres unmarked) — lower, 2.36%
- COC(=O)c1c(NC(=O)c2ccccc2F)sc2c1C(C(=O)OC)CC2 (centres unmarked) — lower, 9.38%
- CCCn1c(SCC(=O)c2cc(OC)ccc2OC)nnc1-c1ccco1 — lower, -12.5%
- O=C(O)C1=C[C@H](c2coc3ccccc3c2=O)C[C@H](OCCCCO)O1 — lower, 3.91%
- O=C(NC1CC1)C1=C[C@@H](c2coc3ccccc3c2=O)C[C@@H](OCCCCO)O1 — lower, -23.8%
- O=C(Nc1ccccc1)C1=C[C@@H](c2coc3ccccc3c2=O)C[C@@H](OCCCCO)O1 — lower, -41.1%
- O=C(O)C1=C[C@@H](c2coc3ccccc3c2=O)C[C@@H](OCCCCO)O1 — higher, 22.8%
- O=C(NCc1ccccc1)C1=C[C@H](c2coc3ccccc3c2=O)C[C@H](OCCCCO)O1 — lower, -55.4%
- O=C(Nc1ccccc1)C1=C[C@H](c2coc3ccccc3c2=O)C[C@H](OCCCCO)O1 — lower, -70.3%
- C#CCNC(=O)C1=C[C@@H](c2coc3ccccc3c2=O)C[C@@H](OCCCCO)O1 — lower, 1.71%
- O=C(NCc1ccccc1)C1=C[C@@H](c2coc3ccccc3c2=O)C[C@@H](OCCCCO)O1 — lower, -83.1%
- C#CCNC(=O)C1=C[C@H](c2coc3ccccc3c2=O)C[C@H](OCCCCO)O1 — lower, -45%
- COc1cc2c(cc1OC)CN(C(=S)Nc1ccccc1)CC2 — lower, -7.19%
- O=C(/C=C/c1cc(Br)ccc1F)Nc1cccnc1 — higher, 14.6%
- COc1ccccc1N(CC(=O)NC1CCCC1)C(=O)C1(C)CC(=O)N=C2C=CC(C)=CN21 (centres unmarked) — higher, 12.5%
- Cc1ccc(-n2cc3ccc([N+](=O)[O-])cc3n2)cc1 — lower, 5.28%
- CC(C)n1c(Nc2ccccc2)nc2ccccc21 — lower, -1.84%
- Cc1cc(NC(=O)CSc2nc3c(sc4ccccc43)c(=O)n2CCc2ccccc2)n[nH]1 — lower, -19.6%
- COc1ccc(NC(=O)CSc2nc3c(sc4ccccc43)c(=O)n2CCCN2CCCC2)cc1 — lower, -30.8%
- COc1ccccc1NC(=O)CSc1nc2c(sc3ccccc32)c(=O)n1CCN(C)C.Cl — lower, 11.5%
- CCN(CC)CCn1c(SCC(=O)Nc2cccc(OC)c2)nc2c(sc3ccccc32)c1=O — lower, -69.2%
- COCCn1c(SCC(=O)Nc2cccc(OC)c2)nc2c(oc3ccccc32)c1=O — lower, -42.2%
- COc1cccc(NC(=O)CSc2nc3c(sc4ccccc43)c(=O)n2CCN(C)C)c1.Cl — lower, -65.5%
- COc1cccc(NC(=O)CSc2nc3c([nH]c4ccccc43)c(=O)n2C)c1 — higher, 16.4%
- CCN(CC)CCn1c(SCC(=O)Nc2ccc(F)cc2)nc2c(sc3ccccc32)c1=O.Cl — lower, -14.9%
- COc1cccc(NC(=O)CSc2nc3c(sc4ccccc43)c(=O)n2CCCN2CCCC2)c1 — lower, -69.8%
- Cc1ccc(C)c(N2CCN(S(=O)(=O)c3ccc4c(c3)CC(=O)N4C)CC2)c1 — lower, -19.4%
- COc1ccc(Nc2nnc(SCC3CCCO3)s2)cc1 (centres unmarked) — lower, -5.7%
- Cc1nc(NC(=O)C(Cl)Cl)sc1C(=O)N(C)C — lower, 5.44%
- CCCC(c1nnnn1CC1CCCO1)N1CCN(c2ccccc2)CC1.Cl (centres unmarked) — lower, -4.74%
- O=C(Nc1cccc(Oc2ccc3c(c2)C(=O)NC3=O)c1)c1ccco1 — lower, -21.8%
- Cc1ccc(C(=O)c2sc3c(c2N)c(=O)[nH]c(=O)n3CCc2ccccc2)cc1 — the same, 12.2%
- CCn1c(=O)[nH]c(=O)c2c(N)c(C(=O)c3cc(F)ccc3F)sc21 — lower, -57.4%
- CCn1c(=O)[nH]c(=O)c2c(N)c(C(=O)c3ccccc3OC)sc21 — lower, -15.2%
- CC1=Nc2ccccc2/C1=C/c1sc(=N)n(-c2nccs2)c1O — lower, 10.5%
- O=C(CN1C(=O)/C(=C/c2ccco2)SC1=S)Nc1ccc(O)c(C(=O)O)c1 — higher, 25.2%
- CCC(=O)N(CCC(Cc1ccccc1)c1ccco1)Cc1ccco1 (centres unmarked) — lower, -1.81%
- c1ccc(CNCCC(Cc2ccccc2)c2ccco2)cc1 (centres unmarked) — lower, -54.8%
- O=C(NCCNCc1ccc(F)cc1)c1ccco1.O=C(O)C(=O)O — lower, 9.99%
- CC(NCCC(Cc1ccccc1)c1ccco1)c1ccccc1 (centres unmarked) — lower, -22%
- CN(C)c1ccc(CNCCC(Cc2ccccc2)c2ccco2)cc1 (centres unmarked) — lower, -52.3%
- CC(=O)NCCC(Cc1ccccc1)c1ccco1 (centres unmarked) — lower, 5.91%
- Fc1ccc(CNCc2ccco2)cc1 — lower, 11.5%
- CC(=O)N(CCC(Cc1ccccc1)c1ccco1)Cc1ccco1 (centres unmarked) — lower, -28.4%
- Fc1ccc(CNCCC(Cc2ccccc2)c2ccco2)cc1 (centres unmarked) — lower, -54.3%
- O=C(Nc1cc(F)ccc1F)c1cccc(-n2cnnn2)c1 — lower, -18.3%
- COC(=O)N/N=C/c1cn(CCCOc2ccccc2)c2ccccc12 — lower, -4.14%
- C#Cc1ccc([C@H]2C=C(C(=O)N3CCOCC3)O[C@@H](OCC)[C@@H]2CCCO)cc1 — lower, 6.65%
- O=C1CCc2cc(S(=O)(=O)N3CCC(C(=O)NC4CCCCCCC4)CC3)ccc2N1 — lower, 10.8%
- COc1ccc(C)cc1NC(=O)C1CCCN1S(=O)(=O)c1ccc2c(c1)CCC(=O)N2 (centres unmarked) — lower, -50.8%
- COc1ccc(NC(=O)C2CCCN2S(=O)(=O)c2ccc3c(c2)CCC(=O)N3)c(OC)c1 (centres unmarked) — lower, -16.8%
- O=C1CCc2cc(S(=O)(=O)N3CCCC3C(=O)NC3CCCCCCC3)ccc2N1 (centres unmarked) — lower, -50.3%
- COc1ccc(NC(=O)C2CCCN2S(=O)(=O)c2ccc3c(c2)CCC(=O)N3)cc1Cl (centres unmarked) — lower, -27.8%
- O=C1CCc2cc(S(=O)(=O)N3CCC(C(=O)NC4CCCC4)CC3)ccc2N1 — lower, -4.68%
- Cc1ccc(/C=N/NC(=O)c2cc(-c3cccnc3)nc3ccccc23)cc1 — lower, -5.06%
